The nature of experiment [1]: Nuclear factor erythroid 2-related factor 2/antioxidant responsive element (Nrf2/ARE) small molecule agonists: qHTS cell viability counter screen in human keratinocytes (AID 1919968; active = well fitted curve in the direction sought with a large enough effect in the repeat runs; an effect the other way counts as inactive or inconclusive; also: nearly all actives have a fitted effect of over 55% in size; also: potency is read from the fitted curve at half-maximal effect). The essentials: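 In human HaCaT keratinocytes stably expressing an ARE-driven luciferase, compound exposure lasted 23 h at 37 C under 5% CO2. Viable cells are quantified with a protease-based fluorogenic reagent (CellTiter-Fluor) read 1 h after addition.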
A general note: In qHTS, concentration-response curves come from the screen itself.

A short description of experiment [2]: Nuclear factor erythroid 2-related factor 2/antioxidant responsive element (Nrf2/ARE) small molecule agonists: luciferase reporter gene qHTS assay in human keratinocytes (AID 1919969). Also: nearly all actives have a fitted effect of over 35% in size. Also: potency is read from the fitted curve at half-maximal effect. On the technique in general: A reporter such as luciferase makes a cellular process visible.
A short description of experiment [3]: G protein-coupled receptor (GPCR) small molecule agonists, calcium flux assay: HEK293 wild type cell line counter screen (AID 1920065). The essentials:
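Fluorescence intensity signals activation. After overnight (18 h) culture and a 1 h calcium dye load at 37 C, compounds are added by pin tool and the plate read at 480/540 nm for 3 min in 1 s steps.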
(In general: A change in cytosolic calcium serves as a functional read-out for many receptors and channels.)

Experiment [4] in a line: p53 small molecule agonists, cell-based qHTS assay with human liver microsomes (AID 1963577).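 Also: p53 response element beta-lactamase reporter cells with liver microsomes plus NADPH.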 The essentials: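 16 h, 37 C exposure of p53RE-bla cells to compounds with human liver microsomes and NADPH (0.5 mg/mL final each); detection via LiveBLAzer mixture, 2 h dark at room temperature.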
Experiment [5] is described as follows: p53 small molecule agonists, cell-based qHTS assay with rat liver microsomes (AID 1963578). In a few lines: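 With rat liver microsomes and NADPH present (0.5 mg/mL final each), p53RE-bla cells are treated with compound for 16 h at 37 C. LiveBLAzer detection mixture is then applied for 2 h at room temperature in the dark.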
A short description of experiment [6]: p53 small molecule agonists, cell-based qHTS assay: qHTS cell viability counter screen (AID 1963581). Also: nearly all actives have a fitted effect of over 45% in size. Also: potency is read from the fitted curve at half-maximal effect. The essentials:
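Luminescence from CellTiter-Glo, reflecting ATP content, serves as the cytotoxicity measure; it is taken after the 2 h reporter substrate step in HCT-116 p53RE-bla cells dosed for 16 h at 37 C.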

The nature of experiment [7]: p53 small molecule agonists, cell-based qHTS assay (AID 1963582; active = well fitted activation curve with a large enough effect in the signal ratio in the repeat runs, not every such curve was filed as active; the % refers to the signal ratio). The essentials: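 After plating, p53RE-bla cells sat 5 h in the incubator; compounds or DMSO vehicle were pinned in; a 16 h incubation at 37 C followed; FRET substrate was added and, 2 h later at RT, fluorescence was measured.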
Experiment [8] has as its target 5-hydroxytryptamine receptor 2A (Homo sapiens) (UniProt P28223). Briefly: 5-hydroxytryptamine receptor 2A (HTR2A) small molecule agonists, cell-based qHTS assay (AID 1963587). Also: nearly all actives have a fitted effect of over 30% in size. Also: potency is read from the fitted curve at half-maximal effect. In a few lines: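 HTR2A-CHO cells, plated 18 h at 37 C/5% CO2, dye-loaded 1 h at 37 C; compounds in DMSO added by pin tool (agonist mode). Intracellular calcium flux read as kinetic fluorescence on FDSS over 2 min at 1 s intervals.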

Experiment [9] addresses Muscarinic acetylcholine receptor M1 (Homo sapiens) (UniProt P11229). Briefly: Cholinergic receptor muscarinic 1 (CHRM1) small molecule antagonists, cell-based qHTS assay (AID 1963588). Also: nearly all actives have a fitted effect of over 40% in size. In a few lines: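 Compounds were tested at 15 concentrations in three independent runs. Dye-loaded CHRM1-CHO cells were exposed 5 min at room temperature before stimulation by acetylcholine added at 50nM. Intracellular calcium was read kinetically on FDSS for 3 min.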

Experiment [10] shares this target. Briefly: Cholinergic receptor muscarinic 1 (CHRM1) small molecule agonists, cell-based qHTS assay (AID 1963589). Also: nearly all actives have a fitted effect of over 35% in size. In a few lines: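 Fluorescent calcium dye reports M1 activation in stably transfected CHO cells. Compounds, 15 concentrations, added after 1 h dye loading at 37 C; kinetic reading at 1 sec intervals.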
A short description of experiment [11]: cAMP Responsive Elements (CRE) small molecule agonists, cell-based qHTS assay (AID 1963590). The essentials:
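Compound exposure lasted 3 h at 37 C/5% CO2 in CRE-bla HEK 293T cells grown in assay medium with 10% dialyzed FBS and 25 mM HEPES. Reporter signal came from LiveBLAzer B/G FRET substrate, 2 h, room temperature.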

The nature of experiment [12]: cAMP Responsive Elements (CRE) small molecule antagonists, cell-based qHTS assay (AID 1963591; active = well fitted inhibition curve with a large enough effect in the signal ratio in the repeat runs, not every such curve was filed as active; the % refers to the signal ratio). The essentials:
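Stimulation used NKH477 at a final 0.25 uM for 3 h in compound-treated CRE-bla HEK293T cells, seeded 18 h beforehand. Reporter activity was measured with LiveBLAzer B/G FRET substrate after 2 h at room temperature.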

Experiment [13] concerns the target Beta-2 adrenergic receptor (Homo sapiens) (UniProt P07550). Briefly: Adrenergic beta2 receptor (ADRB2) small molecule antagonists, cell-based qHTS assay (AID 1963592). Also: series mostly up to about 92 µM; nearly all actives have a fitted effect of over 50% in size. The essentials:
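Assay format: CHO-ADRB2 cells, 18-20hr seeding at 37C/5% CO2, then compound plus 1nM isoproterenol agonist mix for 0.5hr RT. Homogeneous time-resolved fluorescence cAMP detection after 1hr, expressed as 665/615 nm ratio.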

In experiment [14] the target is D(2) dopamine receptor (Homo sapiens) (UniProt P14416). Briefly: Dopamine D2 receptor (DRD2) small molecule agonists, cell-based qHTS assay (AID 1963594). Also: nearly all actives have a fitted effect of over 35% in size. The essentials:
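HEK293 cells stably expressing DRD2 were cultured 24 h at 37 C, then given Ro20-1724 (0.1 mM final) and compounds for 10 min at room temperature. NKH477 (200nM) was then added for 30 min. cAMP was read by HTRF.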

For experiment [15] the target is unchanged. Briefly: Dopamine D2 receptor (DRD2) small molecule antagonists, cell-based qHTS assay (AID 1963595; active = well fitted inhibition curve with a large enough effect in the signal ratio in the repeat runs, with a control signal flat; the % refers to the signal ratio; also: potency is read from the fitted curve at half-maximal effect). In a few lines:
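Antagonist mode in DRD2-HEK293 cells: after compound addition with 0.1 mM Ro20-1724, cells received quinpirole (12 nM) and NKH477 (200 nM) for 30 min at room temperature; HTRF cAMP read after 1 h detection.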

Experiment [16] can be described thus: p53 small molecule agonists, cell-based qHTS assay with human liver microsomes: qHTS cell viability counter screen (AID 1963579). Also: nearly all actives have a fitted effect of over 45% in size. Also: potency is read from the fitted curve at half-maximal effect. The essentials:
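In this multiplexed counter screen, the reporter plates were subsequently treated with CellTiter-Glo so that cell viability, reflected by luminescence, could be recorded for p53RE-bla cells dosed 16 h with compounds under microsomal activation (HLM and NADPH).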

Experiment [17] is described as follows: p53 small molecule agonists, cell-based qHTS assay with rat liver microsomes: qHTS cell viability counter screen (AID 1963580). Also: nearly all actives have a fitted effect of over 45% in size. Also: potency is read from the fitted curve at half-maximal effect. In a few lines:
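Counter screen for cytotoxicity under metabolic activation: rat liver microsomes and NADPH, 0.5 mg/mL final each, added with compounds to p53RE-bla HCT-116 cells; 16 h at 37 C, then ATP luminescence read.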

Experiment [18] addresses Beta-2 adrenergic receptor (Homo sapiens) (UniProt P07550). Briefly: Adrenergic beta2 receptor (ADRB2) small molecule agonists, cell-based qHTS assay (AID 1963593). Also: potency is read from the fitted curve at half-maximal effect.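 As to activation: CHO cells stably overexpressing human ADRB2.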 The essentials:
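CHO cells stably over-expressing ADRB2 were plated overnight at 37C, then dosed with compounds plus a stimulation mix containing 100uM IBMX and 25uM Ro-20-1724 for 0.5hr at room temperature. cAMP was measured by HTRF competition, 1hr.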

In experiment [19] the target is 5-hydroxytryptamine receptor 2A (Homo sapiens) (UniProt P28223). Briefly: 5-hydroxytryptamine receptor 2A (HTR2A) small molecule antagonists, cell-based qHTS assay (AID 1963586). Also: nearly all actives have a fitted effect of over 45% in size. In a few lines: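 CHO cells stably expressing human HTR2A were plated for 18 h at 37 C, then loaded with calcium dye for 1 h. Compounds were preincubated 5 min at room temperature before DOI (4 nM solution) was added. Kinetic fluorescence was read for 3 min.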

The target in experiment [20] is KiSS-1 receptor (Homo sapiens) (UniProt Q969F8). Briefly: Human kisspeptin (KISS1R) small molecule agonists, calcium flux assay in KISS1R-HEK293 cells (AID 1920064; active = well fitted curve in the direction sought with a large enough effect in the repeat runs; an effect the other way counts as inactive or inconclusive). In a few lines:
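Concentration-response testing used 15 concentrations in triplicate on human KISS1R-expressing HEK293 cells. Calcium-dependent fluorescence (Ex/Em 480/540) was followed kinetically for 3 min after compound transfer.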

SMILES strings stand for the structures. Unmarked numbers belong to inactive results. Inconclusive results are not listed. Calls of active or inactive are those of the source. Unless noted, calls follow the shape of the full dose curve.

Muscarinic acetylcholine receptor M1 (Homo sapiens), sequence (P11229 whole entry, looked up): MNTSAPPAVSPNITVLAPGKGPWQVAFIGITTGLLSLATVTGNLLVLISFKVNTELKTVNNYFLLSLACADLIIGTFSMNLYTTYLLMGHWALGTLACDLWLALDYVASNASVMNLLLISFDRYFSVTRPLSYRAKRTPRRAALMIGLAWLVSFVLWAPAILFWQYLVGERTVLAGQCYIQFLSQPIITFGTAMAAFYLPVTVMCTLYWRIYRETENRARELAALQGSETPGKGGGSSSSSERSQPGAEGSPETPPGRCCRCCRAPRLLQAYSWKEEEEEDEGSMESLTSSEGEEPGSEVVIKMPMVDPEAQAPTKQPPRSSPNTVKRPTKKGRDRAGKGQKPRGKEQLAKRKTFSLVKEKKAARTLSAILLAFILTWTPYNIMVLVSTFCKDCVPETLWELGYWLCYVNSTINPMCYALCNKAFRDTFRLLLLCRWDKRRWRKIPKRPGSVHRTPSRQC
KiSS-1 receptor (Homo sapiens), sequence (Q969F8 whole entry, looked up): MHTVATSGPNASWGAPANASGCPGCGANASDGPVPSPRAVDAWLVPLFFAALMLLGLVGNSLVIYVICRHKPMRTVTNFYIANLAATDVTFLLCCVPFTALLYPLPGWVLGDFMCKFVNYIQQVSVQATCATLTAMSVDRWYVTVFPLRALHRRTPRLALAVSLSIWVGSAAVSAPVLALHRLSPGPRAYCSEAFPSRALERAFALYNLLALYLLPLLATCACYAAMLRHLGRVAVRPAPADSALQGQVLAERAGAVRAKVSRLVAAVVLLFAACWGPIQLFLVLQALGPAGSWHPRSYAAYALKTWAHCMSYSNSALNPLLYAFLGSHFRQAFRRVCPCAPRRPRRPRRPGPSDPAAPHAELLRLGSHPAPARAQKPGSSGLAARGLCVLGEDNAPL
D(2) dopamine receptor (Homo sapiens), sequence (P14416 whole entry, looked up): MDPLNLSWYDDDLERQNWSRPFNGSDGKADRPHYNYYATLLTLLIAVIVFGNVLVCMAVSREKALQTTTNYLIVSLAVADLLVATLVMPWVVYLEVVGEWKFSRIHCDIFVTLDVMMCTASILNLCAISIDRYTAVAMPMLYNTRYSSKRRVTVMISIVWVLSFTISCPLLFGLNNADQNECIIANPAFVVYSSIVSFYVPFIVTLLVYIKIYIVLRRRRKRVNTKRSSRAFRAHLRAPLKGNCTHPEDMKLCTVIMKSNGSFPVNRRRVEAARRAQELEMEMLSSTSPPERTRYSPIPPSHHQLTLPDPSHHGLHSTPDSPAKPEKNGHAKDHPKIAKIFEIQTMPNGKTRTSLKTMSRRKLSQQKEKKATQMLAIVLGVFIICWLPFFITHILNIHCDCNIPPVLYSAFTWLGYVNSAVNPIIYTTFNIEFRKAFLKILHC
5-hydroxytryptamine receptor 2A (Homo sapiens), sequence (P28223 whole entry, looked up): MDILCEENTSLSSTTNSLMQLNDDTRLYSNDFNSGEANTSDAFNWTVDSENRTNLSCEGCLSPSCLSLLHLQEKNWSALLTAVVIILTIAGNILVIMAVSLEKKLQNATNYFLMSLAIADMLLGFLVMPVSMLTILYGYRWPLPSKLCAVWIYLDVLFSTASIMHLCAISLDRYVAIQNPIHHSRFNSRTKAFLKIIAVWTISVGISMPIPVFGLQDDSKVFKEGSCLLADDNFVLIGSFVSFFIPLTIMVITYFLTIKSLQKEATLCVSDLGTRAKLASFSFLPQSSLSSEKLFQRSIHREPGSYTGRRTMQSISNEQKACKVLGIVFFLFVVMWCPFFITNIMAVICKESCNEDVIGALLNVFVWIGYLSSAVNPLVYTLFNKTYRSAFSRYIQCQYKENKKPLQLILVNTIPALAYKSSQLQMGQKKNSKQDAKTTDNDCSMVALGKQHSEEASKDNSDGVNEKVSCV
Beta-2 adrenergic receptor (Homo sapiens), sequence (P07550 whole entry, looked up): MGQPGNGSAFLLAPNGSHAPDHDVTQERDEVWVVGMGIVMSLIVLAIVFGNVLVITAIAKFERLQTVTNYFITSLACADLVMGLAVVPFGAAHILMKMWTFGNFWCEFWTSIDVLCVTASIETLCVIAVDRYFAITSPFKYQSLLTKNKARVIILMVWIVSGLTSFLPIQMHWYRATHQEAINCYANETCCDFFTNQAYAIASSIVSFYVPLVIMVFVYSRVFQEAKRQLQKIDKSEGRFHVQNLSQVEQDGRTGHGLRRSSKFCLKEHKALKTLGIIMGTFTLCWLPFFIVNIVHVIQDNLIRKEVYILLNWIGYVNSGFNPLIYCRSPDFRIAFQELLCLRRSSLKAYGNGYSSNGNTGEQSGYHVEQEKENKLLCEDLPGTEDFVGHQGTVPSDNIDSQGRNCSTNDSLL

On to `O=C(Nc1ccc([N+](=O)[O-])cc1)Nc1ccc([N+](=O)[O-])cc1`, for which the Potency entry in [1], in experiment [2], in [4], in experiment [5], in [6] and in [7] was “inactive” throughout. Besides, the Potency entry in experiment [8], in [9], in experiment [10], in experiment [11], in [12] and in experiment [13] was “inactive” throughout. For the same compound, the Potency result in experiment [14] and in [15] was “inactive” each time. Further, in [3], the result was inactive.

Consider `CCCCCCCCCCCCCCCCCCO`, for which the Potency result in experiment [1], in [2], in experiment [4], in experiment [5], in [16] and in [17] was “inactive” throughout. Also, the Potency entry in experiment [6], in experiment [7], in experiment [8], in experiment [9], in [10] and in experiment [11] was “inactive” throughout. Besides, the Potency entry in experiment [12], in experiment [13], in experiment [18], in experiment [14] and in experiment [15] was “inactive” throughout.

`FC(F)(F)C(F)(F)C(F)(F)C(F)(F)C(F)(F)C(F)(F)C(F)(F)C(F)(F)Br`: the Potency result in experiment [1], in [2], in experiment [4], in [5], in experiment [17] and in [6] was “inactive” throughout. The Potency entry in experiment [19], in experiment [8], in experiment [9], in [10], in [11] and in experiment [12] was “inactive” each time. Further, the Potency result in [13], in experiment [14] and in experiment [15] was “inactive” throughout. The result in experiment [3] was inactive.

In the case of `C=CC(=O)OCCOCCOC(=O)C=C`, the Potency in [1] is 54.7 µM (active); in experiment [2], 24.4 µM (active). Moreover, in [3], the result was inactive. Besides, the Potency entry in experiment [4], in experiment [5], in [17], in [19], in experiment [8] and in [9] was “inactive” in each case. For the same compound, the Potency entry in experiment [10], in experiment [13], in [18], in [14] and in [15] was “inactive” in each case.

With `C[C@@]12C(=O)OC(=O)[C@]1(C)C1CCC2O1`, in experiment [1], the Potency is 16.8 µM (active). Besides, the Potency result in [2], in [4], in experiment [5], in experiment [16], in [13] and in [18] was “inactive” each time. Moreover, the Potency result in experiment [14] and in experiment [15] was “inactive” throughout. The outcome in [3] was inactive.

Regarding `C=CC(=O)OCC(CO)(COCC(COC(=O)C=C)(COC(=O)C=C)COC(=O)C=C)COC(=O)C=C`, the Potency in experiment [1] is 4.28 µM (active); in [2], 2.4 µM (active); in experiment [16] it was 3.2 µM (active); in experiment [17], 35.9 µM (active); in experiment [6] it was 14.3 µM (active); in [18], 30.3 µM (active). Moreover, in experiment [15], the Potency is 27 µM (active). Besides, the outcome in [20] and in [3] was inactive. The Potency entry in [4], in experiment [5], in experiment [19], in experiment [9], in experiment [10] and in [14] was “inactive” each time.

Consider `CCOC(=O)C(=O)CCCCCCl`, for which the Potency entry in experiment [1], in [2], in [4], in experiment [5], in experiment [16] and in experiment [17] was “inactive” each time. Besides, the Potency entry in experiment [6], in experiment [7], in experiment [8], in [9], in [10] and in experiment [11] was “inactive” each time. The Potency result in experiment [12], in experiment [18], in experiment [14] and in experiment [15] was “inactive” throughout. Moreover, the result in [20] and in experiment [3] was inactive.

In the case of `COC(=O)c1cccc(Cl)c1`, the Potency result in experiment [1], in experiment [2], in experiment [4], in [5], in [16] and in experiment [17] was “inactive” each time. Also, the Potency result in [6], in experiment [7], in experiment [19], in experiment [9], in experiment [10] and in experiment [11] was “inactive” in each case. The Potency entry in experiment [12], in [13], in experiment [14] and in [15] was “inactive” each time. In addition, the result in [20] and in experiment [3] was inactive. Also, the Potency in experiment [8] is 21.6 µM (active).

The values above are taken from PubChem BioAssay (Tox21).
